Targets with a hit are over-represented here; the source holds about 7,900 in all. About 0.6% of all pairs of compound and target were hits. Values without a mark were called inactive.

UniProt O00193, sequence (O00193 whole entry, looked up): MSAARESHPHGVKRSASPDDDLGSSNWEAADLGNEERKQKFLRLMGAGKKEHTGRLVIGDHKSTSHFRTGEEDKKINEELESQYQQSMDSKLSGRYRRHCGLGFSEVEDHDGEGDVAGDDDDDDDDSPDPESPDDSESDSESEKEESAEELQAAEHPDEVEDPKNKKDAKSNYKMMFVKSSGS
UniProt P27105, sequence (P27105 whole entry, looked up): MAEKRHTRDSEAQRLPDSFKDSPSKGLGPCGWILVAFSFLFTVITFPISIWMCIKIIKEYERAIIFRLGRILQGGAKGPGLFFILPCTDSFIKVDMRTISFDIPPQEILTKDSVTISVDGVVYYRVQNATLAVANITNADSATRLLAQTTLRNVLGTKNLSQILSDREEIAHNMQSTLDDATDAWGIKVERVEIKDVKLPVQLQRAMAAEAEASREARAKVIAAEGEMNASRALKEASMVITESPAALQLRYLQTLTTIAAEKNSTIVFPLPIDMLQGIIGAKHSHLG
UniProt Q6P1M0, sequence (Q6P1M0 whole entry, looked up): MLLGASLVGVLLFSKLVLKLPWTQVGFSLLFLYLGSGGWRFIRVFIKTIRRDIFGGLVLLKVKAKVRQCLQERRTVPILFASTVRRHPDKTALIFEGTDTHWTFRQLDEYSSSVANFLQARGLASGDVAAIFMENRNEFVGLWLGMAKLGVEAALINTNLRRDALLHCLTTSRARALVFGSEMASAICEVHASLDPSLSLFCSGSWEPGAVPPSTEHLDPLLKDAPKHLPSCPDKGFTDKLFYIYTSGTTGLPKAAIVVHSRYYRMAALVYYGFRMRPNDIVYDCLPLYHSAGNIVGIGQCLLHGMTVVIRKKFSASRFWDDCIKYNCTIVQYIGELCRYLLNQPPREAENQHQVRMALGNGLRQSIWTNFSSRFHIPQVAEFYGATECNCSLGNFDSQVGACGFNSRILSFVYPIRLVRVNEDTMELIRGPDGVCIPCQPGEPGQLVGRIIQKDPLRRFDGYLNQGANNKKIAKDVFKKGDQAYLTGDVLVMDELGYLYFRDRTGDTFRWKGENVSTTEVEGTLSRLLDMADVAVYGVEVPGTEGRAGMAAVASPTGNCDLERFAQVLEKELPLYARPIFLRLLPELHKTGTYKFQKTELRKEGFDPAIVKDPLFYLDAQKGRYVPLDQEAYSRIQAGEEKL
UniProt Q02447, sequence (Q02447 whole entry, looked up): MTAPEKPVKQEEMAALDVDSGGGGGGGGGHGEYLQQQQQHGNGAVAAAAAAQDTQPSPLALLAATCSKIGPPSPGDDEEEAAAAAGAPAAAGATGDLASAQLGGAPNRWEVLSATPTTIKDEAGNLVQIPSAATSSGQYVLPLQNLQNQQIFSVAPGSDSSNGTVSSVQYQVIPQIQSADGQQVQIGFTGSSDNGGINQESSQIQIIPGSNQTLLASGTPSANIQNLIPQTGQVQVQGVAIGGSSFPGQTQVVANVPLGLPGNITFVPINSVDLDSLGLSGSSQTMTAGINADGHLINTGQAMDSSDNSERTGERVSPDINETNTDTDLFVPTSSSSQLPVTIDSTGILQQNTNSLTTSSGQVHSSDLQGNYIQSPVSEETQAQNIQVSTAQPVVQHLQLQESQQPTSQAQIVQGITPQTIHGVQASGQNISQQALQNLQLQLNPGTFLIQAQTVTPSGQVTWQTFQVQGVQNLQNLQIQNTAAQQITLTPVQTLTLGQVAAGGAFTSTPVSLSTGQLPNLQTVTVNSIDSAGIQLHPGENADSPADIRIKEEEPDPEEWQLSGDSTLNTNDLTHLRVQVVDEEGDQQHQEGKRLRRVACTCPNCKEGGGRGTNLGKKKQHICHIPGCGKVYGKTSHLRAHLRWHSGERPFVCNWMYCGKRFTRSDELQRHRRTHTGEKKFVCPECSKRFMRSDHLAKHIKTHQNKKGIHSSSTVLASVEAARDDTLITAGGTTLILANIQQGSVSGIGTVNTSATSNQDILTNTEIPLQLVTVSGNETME
UniProt Q8IY18, sequence (Q8IY18 whole entry, looked up): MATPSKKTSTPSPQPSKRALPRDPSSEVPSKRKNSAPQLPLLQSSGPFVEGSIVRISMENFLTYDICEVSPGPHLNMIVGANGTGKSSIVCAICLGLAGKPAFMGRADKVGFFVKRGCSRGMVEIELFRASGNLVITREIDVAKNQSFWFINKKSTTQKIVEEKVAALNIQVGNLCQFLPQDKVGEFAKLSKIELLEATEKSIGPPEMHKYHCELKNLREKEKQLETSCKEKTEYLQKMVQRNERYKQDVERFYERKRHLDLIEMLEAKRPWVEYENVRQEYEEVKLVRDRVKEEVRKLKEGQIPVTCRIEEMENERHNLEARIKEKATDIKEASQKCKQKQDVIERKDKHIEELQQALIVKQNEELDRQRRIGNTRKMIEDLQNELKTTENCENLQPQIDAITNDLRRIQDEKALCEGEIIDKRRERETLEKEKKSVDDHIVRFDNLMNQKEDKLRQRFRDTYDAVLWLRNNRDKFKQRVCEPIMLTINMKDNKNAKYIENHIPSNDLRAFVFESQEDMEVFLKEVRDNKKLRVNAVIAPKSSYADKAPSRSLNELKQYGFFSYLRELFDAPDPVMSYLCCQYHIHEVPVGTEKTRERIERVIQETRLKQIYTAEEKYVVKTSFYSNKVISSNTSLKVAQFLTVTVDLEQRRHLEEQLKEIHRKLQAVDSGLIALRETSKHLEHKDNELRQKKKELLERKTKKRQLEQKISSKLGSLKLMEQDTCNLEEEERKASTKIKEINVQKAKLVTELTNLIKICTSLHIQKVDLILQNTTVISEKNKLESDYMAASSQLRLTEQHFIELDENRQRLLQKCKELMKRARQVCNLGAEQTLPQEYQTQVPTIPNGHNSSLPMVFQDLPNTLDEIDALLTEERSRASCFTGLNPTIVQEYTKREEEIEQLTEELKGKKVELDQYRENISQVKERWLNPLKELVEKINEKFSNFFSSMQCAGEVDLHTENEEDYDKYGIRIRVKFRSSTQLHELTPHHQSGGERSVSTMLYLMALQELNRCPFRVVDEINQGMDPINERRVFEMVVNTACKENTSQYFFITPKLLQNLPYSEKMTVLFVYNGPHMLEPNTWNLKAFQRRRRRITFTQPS
UniProt Q96DW6, sequence (Q96DW6 whole entry, looked up): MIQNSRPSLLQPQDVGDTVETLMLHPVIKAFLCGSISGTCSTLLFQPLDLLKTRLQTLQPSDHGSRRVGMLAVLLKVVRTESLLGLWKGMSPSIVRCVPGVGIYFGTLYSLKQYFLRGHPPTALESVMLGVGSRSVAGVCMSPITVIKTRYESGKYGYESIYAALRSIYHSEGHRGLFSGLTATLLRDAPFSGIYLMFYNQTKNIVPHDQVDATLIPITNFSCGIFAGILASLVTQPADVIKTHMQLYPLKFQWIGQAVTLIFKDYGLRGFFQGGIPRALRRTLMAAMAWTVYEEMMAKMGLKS
UniProt Q9Y5X3, sequence (Q9Y5X3 whole entry, looked up): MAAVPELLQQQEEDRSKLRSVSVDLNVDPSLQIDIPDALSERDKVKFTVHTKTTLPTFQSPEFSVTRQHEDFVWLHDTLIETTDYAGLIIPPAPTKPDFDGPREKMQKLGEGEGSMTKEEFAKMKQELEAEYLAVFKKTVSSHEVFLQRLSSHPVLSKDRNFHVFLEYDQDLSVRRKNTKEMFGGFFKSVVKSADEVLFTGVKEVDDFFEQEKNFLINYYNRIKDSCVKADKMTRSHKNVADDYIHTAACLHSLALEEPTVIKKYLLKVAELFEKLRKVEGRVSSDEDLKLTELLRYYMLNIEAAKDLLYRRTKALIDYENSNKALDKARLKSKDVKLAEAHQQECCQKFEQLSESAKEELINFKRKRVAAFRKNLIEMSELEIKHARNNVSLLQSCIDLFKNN
UniProt Q6XR72, sequence (Q6XR72 whole entry, looked up): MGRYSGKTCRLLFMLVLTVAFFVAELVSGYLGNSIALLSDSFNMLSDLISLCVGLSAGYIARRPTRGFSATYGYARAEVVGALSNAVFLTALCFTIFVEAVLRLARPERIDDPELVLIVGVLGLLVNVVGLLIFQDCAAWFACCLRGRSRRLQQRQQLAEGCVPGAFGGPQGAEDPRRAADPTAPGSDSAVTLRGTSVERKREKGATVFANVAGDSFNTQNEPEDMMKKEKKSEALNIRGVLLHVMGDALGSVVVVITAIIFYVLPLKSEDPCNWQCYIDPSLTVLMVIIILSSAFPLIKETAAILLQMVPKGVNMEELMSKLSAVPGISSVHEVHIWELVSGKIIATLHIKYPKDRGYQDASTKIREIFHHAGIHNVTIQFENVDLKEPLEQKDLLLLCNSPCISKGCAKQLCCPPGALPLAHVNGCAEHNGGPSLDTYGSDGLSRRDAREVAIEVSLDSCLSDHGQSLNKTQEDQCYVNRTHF
UniProt Q9UMY4, sequence (Q9UMY4 whole entry, looked up): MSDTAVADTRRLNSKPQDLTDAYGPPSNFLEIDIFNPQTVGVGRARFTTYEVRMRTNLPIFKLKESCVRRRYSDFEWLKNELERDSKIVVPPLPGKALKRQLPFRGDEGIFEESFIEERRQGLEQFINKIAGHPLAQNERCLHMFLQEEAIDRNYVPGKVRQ
UniProt Q5JUR7, sequence (Q5JUR7 whole entry, looked up): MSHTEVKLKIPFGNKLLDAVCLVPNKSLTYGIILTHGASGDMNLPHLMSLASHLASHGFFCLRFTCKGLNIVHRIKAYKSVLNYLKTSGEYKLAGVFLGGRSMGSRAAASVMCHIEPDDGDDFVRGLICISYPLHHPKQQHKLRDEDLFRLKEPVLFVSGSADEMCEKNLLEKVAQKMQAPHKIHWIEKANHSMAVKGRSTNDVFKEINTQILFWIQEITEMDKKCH
UniProt O75494, sequence (O75494 whole entry, looked up): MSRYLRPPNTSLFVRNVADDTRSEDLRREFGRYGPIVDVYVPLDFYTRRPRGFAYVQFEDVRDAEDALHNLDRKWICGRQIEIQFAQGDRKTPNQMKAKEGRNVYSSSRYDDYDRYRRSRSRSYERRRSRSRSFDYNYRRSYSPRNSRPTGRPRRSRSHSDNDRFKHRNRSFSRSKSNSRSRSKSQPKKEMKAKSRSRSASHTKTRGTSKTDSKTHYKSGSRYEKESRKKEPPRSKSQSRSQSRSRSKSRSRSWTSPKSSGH
UniProt Q9Y5L4, sequence (Q9Y5L4 whole entry, looked up): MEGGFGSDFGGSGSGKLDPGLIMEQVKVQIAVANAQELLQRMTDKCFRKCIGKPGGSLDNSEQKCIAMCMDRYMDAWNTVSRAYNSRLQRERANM

Compound in the assay: CC1=C(C2=C(C=C1)C(=O)C3=CC=CC=C3N2CCCN)C
The assay can be described thus: log2 fold change, soluble protein after heating vs DMSO (PISA); higher = thermal stabilisation; K562 cells, 10 uM, 30 min; active = over 0.2 and 3.5 SD of the protein, either way, in both replicates (recomputed). In short, it runs like this:
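K562 cells at 2×10^6 cells/mL were exposed to 10 μM compound for 30 min, then aliquots were heated for 3 min across 48°C-58°C, pooled, and extracted in PBS containing 0.5% NP-40 at 4°C. The supernatant after 21,000xg for 90 min was taken as soluble protein and measured by TMTpro 16plex LC-MS/MS with channel sums equalised. Thermal stability is reported relative to control samples, with values from duplicates. Fold changes are given on a log2 scale.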
Consider TIMM13 (UniProt Q9Y5L4), for which the log2 fold change is 0.092.
With SLC25A38 (UniProt Q96DW6), the log2 fold change was 0.01.
SMARCA5 (UniProt O60264): the log2 fold change is -0.97 (active).
For the target TEX30 (UniProt Q5JUR7), the log2 fold change is 0.028.
Regarding SMG1 (UniProt Q96Q15), the log2 fold change was 0.054.
As to SNRPD3 (UniProt P62318), the log2 fold change is 0.022.
Take SUPT5H (UniProt O00267): the log2 fold change was -0.08.
As for SPAST (UniProt Q9UBP0), the log2 fold change was 0.114.
For the target TBCD (UniProt Q9BTW9), the log2 fold change was -0.086.
As for SMAP (UniProt O00193), the figure is -0.021; as for SPR (UniProt P35270), 0.083; as for TAOK3 (UniProt Q9H2K8), 0.035.
Under SP3 (UniProt Q02447) stands 0.607 (active).
With STOM (UniProt P27105), the log2 fold change was 0.039.
Under TJP1 (UniProt Q07157) stands 0.034; under SLC30A10 (UniProt Q6XR72), 0.12.
As for SPCS2 (UniProt Q15005), the figure is 0.002.
Take TM9SF4 (UniProt Q92544): the log2 fold change is 0.077.
Turning to STAT5B (UniProt P51692), the log2 fold change is -0.022.
As for SRSF10 (UniProt O75494), the log2 fold change was -0.396.
Take SNX12 isoform 1 (UniProt Q9UMY4): the log2 fold change is 0.
In the case of TBC1D15 isoform 3 (UniProt Q8TC07), the log2 fold change was -0.01.
SYMPK (UniProt Q92797): the log2 fold change is -0.033.
Under TBC1D23 (UniProt Q9NUY8) stands 0.01; under SMAP2 (UniProt Q8WU79), 0.004; under SNX5 (UniProt Q9Y5X3), -0.026.
On to SNX9 (UniProt Q9Y5X1), for which the log2 fold change is 0.02.
With SRPRB (UniProt Q9Y5M8), the log2 fold change is 0.292 (active).
As to TANGO6 (UniProt Q9C0B7), the log2 fold change is 0.006.
For the target TGFBRAP1 (UniProt Q8WUH2), the log2 fold change is -0.017.
Turning to TANK (UniProt Q92844), the log2 fold change was -0.053.
Take TBRG4 (UniProt Q969Z0): the log2 fold change is -0.171.
With TERF2IP (UniProt Q9NYB0), the log2 fold change is -0.33 (active).
As to STK25 (UniProt O00506), the log2 fold change is 0.08.
With SLC27A4 (UniProt Q6P1M0), the log2 fold change was 0.104.
On to SMC5 (UniProt Q8IY18), for which the log2 fold change is -0.332 (active).
With SLC30A7 (UniProt Q8NEW0), the log2 fold change is 0.06.

Source of the values: the supplement of paper PMC10849652.
